Results from paper PMC7862700, “An all-to-all approach to the identification of sequence-specific readers for epigenetic DNA modifications on cytosine”.

Assays:
Experiment in all cases: DAPPL (digital affinity profiling via proximity ligation, sequencing); 10 mM Tris-HCl pH 7.5, 50 mM NaCl, 1 mM DTT, 4% glycerol, room temperature, 30 min; GST-TFs on glutathione beads, 16-mer random dsDNA library, 0.1% formaldehyde crosslink after washing; high values mean tight binding
FEV = target: T1, FEV (Homo sapiens, UniProt Q99581 1-238); conditions: protein: recombinant; tags: N-terminal GST; dsDNA, one strand shown
T1 sequence: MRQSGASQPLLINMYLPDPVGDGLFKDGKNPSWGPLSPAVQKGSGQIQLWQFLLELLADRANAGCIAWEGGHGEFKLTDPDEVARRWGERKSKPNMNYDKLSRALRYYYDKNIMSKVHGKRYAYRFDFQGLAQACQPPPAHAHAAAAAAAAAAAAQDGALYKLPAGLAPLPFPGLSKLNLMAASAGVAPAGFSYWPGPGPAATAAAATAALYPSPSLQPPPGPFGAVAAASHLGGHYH
How it was run: (§1)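 Human transcription factors were made in yeast as GST fusions, captured on glutathione beads and barcoded with DNA. With a tag-only sample included, the pool was incubated with 200 nmole of a random double-stranded 16-mer DNA library in Tris/NaCl/DTT/glycerol buffer at room temperature for 30 min, then crosslinked with 0.1% formaldehyde after washing, ligated by proximity, amplified and sequenced. For binding signal, each hexamer's read frequency for a factor is divided by its frequency for the tag-only sample.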

ETV5 = ETV5 (Homo sapiens, UniProt P41161 1-510); conditions: protein: recombinant; tags: N-terminal GST; dsDNA, one strand shown
How it was run: as §1

HSF1 = HSF1 (Homo sapiens, UniProt Q00613 1-529); conditions: protein: recombinant; tags: N-terminal GST; chain copies: 3; dsDNA, one strand shown
How it was run: as §1

SPIC = target: T2, SPIC (Homo sapiens, UniProt Q8N5J4 1-248); conditions: protein: recombinant; tags: N-terminal GST; dsDNA, one strand shown
T2 sequence: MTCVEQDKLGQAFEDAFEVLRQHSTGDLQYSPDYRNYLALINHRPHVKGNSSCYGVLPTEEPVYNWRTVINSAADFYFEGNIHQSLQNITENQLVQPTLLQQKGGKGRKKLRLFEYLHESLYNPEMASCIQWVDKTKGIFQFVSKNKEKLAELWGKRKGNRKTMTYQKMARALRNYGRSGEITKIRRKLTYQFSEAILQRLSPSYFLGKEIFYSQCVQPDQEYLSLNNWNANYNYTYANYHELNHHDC
How it was run: as §1

ELF4 = ELF4 (Homo sapiens, UniProt Q99607 1-663); conditions: protein: recombinant; tags: N-terminal GST; dsDNA, one strand shown
How it was run: as §1

ELK4 = target: T3, ELK4 (Homo sapiens, UniProt P28324-2 1-405); conditions: protein: recombinant; tags: N-terminal GST; dsDNA, one strand shown
T3 sequence: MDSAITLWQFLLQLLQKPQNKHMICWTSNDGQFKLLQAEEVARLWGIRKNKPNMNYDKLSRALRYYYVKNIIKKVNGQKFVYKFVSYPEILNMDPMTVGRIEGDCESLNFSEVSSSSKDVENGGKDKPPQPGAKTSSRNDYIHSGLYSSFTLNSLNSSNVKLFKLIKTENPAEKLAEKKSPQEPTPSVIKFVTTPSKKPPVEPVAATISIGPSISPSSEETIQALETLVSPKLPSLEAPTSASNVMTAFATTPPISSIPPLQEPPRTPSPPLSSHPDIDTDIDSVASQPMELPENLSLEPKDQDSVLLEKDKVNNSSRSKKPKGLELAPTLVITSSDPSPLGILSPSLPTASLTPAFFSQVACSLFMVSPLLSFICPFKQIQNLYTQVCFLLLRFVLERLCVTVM
How it was run: as §1

ETV2 = target: T4, ETV2 (Homo sapiens, UniProt O00321 1-342); conditions: protein: recombinant; tags: N-terminal GST; dsDNA, one strand shown
T4 sequence: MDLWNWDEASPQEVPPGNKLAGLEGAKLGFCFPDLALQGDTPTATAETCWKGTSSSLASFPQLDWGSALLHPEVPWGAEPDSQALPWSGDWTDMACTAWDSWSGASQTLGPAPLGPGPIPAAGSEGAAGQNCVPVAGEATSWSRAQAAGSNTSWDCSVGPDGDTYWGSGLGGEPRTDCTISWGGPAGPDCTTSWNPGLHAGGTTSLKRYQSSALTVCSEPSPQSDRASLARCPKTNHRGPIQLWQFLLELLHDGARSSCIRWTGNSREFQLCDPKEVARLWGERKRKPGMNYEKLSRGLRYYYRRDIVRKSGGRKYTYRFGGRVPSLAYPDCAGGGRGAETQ
How it was run: as §1

ELF3 = target: T5, ELF3 (Homo sapiens, UniProt P78545 1-371); conditions: protein: recombinant; tags: N-terminal GST; dsDNA, one strand shown
T5 sequence: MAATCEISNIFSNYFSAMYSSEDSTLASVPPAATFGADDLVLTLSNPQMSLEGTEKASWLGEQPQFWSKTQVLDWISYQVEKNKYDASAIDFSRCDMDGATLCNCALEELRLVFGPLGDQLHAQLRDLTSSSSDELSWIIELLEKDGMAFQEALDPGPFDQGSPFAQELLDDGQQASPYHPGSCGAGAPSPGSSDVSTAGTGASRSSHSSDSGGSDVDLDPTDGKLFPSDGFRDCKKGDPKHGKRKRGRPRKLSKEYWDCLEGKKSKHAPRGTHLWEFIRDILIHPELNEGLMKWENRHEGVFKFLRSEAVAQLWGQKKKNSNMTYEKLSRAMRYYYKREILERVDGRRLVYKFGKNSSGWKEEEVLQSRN
How it was run: as §1

CRX = CRX (Homo sapiens, UniProt O43186 1-299); conditions: protein: recombinant; tags: N-terminal GST; dsDNA, one strand shown
How it was run: as §1

ETV1 = ETV1 (Homo sapiens, UniProt P50549 1-477); conditions: protein: recombinant; tags: N-terminal GST; dsDNA, one strand shown
How it was run: as §1

ERF = target: T6, ERF (Homo sapiens, UniProt P50548 1-548); conditions: protein: recombinant; tags: N-terminal GST; dsDNA, one strand shown
T6 sequence: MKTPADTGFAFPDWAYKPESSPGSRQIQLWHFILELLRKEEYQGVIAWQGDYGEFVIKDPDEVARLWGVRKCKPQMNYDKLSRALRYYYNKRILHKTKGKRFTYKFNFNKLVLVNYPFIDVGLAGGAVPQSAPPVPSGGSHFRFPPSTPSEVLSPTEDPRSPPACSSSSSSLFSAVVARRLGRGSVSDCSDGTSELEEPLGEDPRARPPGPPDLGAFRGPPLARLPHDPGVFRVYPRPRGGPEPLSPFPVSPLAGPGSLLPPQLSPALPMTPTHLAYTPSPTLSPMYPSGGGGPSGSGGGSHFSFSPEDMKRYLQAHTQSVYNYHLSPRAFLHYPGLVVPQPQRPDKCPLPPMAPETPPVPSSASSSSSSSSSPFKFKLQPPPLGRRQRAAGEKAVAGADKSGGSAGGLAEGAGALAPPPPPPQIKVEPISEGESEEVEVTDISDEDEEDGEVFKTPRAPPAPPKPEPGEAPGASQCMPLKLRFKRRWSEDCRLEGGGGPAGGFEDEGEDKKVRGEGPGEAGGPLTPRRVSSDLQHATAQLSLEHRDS
How it was run: as §1

ETV3L = target: T7, ETV3L (Homo sapiens, UniProt Q6ZN32 1-361); conditions: protein: recombinant; tags: N-terminal GST; dsDNA, one strand shown
T7 sequence: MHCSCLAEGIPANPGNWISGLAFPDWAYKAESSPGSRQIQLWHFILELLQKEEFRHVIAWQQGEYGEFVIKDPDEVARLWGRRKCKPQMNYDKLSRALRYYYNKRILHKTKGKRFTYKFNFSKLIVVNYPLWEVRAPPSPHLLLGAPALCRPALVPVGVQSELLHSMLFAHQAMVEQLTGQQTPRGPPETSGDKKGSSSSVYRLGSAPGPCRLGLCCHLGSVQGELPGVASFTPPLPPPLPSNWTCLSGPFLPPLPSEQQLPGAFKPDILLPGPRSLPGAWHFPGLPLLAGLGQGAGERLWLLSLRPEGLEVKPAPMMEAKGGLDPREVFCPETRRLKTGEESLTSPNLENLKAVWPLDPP
How it was run: as §1

ETS2 = target: T8, ETS2 (Homo sapiens, UniProt P15036 1-469); conditions: protein: recombinant; tags: N-terminal GST; dsDNA, one strand shown
T8 sequence: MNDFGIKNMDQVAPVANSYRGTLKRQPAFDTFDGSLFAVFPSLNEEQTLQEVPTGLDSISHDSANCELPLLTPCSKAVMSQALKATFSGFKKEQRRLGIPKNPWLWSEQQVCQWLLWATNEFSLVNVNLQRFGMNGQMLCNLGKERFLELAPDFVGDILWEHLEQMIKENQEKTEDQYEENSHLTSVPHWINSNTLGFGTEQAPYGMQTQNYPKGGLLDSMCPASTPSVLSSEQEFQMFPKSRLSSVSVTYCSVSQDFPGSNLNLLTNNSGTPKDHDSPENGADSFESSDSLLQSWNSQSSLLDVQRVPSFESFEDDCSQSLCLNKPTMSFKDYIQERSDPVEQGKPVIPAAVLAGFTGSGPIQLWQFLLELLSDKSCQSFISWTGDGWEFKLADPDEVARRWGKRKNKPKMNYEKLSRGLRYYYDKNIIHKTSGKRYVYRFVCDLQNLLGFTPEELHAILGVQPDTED
How it was run: as §1

SPDEF = target: T9, SPDEF (Homo sapiens, UniProt O95238 1-335); conditions: protein: recombinant; tags: N-terminal GST; dsDNA, one strand shown
T9 sequence: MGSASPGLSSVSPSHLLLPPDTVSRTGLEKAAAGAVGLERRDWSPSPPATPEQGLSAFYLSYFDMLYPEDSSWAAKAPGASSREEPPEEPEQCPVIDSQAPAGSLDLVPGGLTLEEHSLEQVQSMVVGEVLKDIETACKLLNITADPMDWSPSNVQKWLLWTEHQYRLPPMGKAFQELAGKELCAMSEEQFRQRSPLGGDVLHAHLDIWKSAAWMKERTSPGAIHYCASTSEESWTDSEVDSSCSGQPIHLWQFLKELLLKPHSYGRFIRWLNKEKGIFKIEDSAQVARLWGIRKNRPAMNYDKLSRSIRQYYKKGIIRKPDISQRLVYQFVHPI
How it was run: as §1

ETV7 = target: T10, ETV7 (Homo sapiens, UniProt Q9Y603 1-341); conditions: protein: recombinant; tags: N-terminal GST; dsDNA, one strand shown
T10 sequence: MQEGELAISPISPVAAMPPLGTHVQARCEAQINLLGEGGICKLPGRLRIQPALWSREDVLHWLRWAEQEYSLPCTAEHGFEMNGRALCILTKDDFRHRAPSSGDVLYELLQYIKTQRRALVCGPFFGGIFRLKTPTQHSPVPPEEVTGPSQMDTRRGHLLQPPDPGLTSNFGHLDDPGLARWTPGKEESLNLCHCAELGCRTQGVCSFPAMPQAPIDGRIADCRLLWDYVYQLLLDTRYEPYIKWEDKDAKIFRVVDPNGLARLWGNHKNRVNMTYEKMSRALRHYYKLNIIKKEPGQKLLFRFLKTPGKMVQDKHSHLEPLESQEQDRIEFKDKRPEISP
How it was run: as §1

ELF5 = target: T11, ELF5 (Homo sapiens, UniProt Q9UKW6-2 1-255); conditions: protein: recombinant; tags: N-terminal GST; dsDNA, one strand shown
T11 sequence: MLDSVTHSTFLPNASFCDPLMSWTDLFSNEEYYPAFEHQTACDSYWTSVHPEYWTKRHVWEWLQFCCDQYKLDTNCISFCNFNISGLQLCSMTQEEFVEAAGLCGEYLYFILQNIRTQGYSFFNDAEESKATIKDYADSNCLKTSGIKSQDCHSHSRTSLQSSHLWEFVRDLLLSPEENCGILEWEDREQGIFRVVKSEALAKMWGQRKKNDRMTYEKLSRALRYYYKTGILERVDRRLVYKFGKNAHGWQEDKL
How it was run: as §1

ETV3 = target: T12, ETV3 (Homo sapiens, UniProt P41162-2 1-143); conditions: protein: recombinant; tags: N-terminal GST; dsDNA, one strand shown
T12 sequence: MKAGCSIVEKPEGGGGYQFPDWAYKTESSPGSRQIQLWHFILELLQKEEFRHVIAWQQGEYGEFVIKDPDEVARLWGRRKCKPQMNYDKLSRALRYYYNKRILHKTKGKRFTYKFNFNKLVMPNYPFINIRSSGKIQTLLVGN
How it was run: as §1

ETV6 = ETV6 (Homo sapiens, UniProt P41212 1-452); conditions: protein: recombinant; tags: N-terminal GST; dsDNA, one strand shown
How it was run: as §1

Sequence of CRX (O43186 whole entry): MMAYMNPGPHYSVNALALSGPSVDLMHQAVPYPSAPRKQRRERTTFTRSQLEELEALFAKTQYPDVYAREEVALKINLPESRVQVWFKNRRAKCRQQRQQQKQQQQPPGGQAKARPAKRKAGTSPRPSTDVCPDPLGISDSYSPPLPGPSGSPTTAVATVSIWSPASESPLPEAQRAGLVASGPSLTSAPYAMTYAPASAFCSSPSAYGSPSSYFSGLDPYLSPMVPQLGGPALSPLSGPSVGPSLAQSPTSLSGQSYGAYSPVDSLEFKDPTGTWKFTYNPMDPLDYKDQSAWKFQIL
Sequence of ETV6 (P41212 whole entry): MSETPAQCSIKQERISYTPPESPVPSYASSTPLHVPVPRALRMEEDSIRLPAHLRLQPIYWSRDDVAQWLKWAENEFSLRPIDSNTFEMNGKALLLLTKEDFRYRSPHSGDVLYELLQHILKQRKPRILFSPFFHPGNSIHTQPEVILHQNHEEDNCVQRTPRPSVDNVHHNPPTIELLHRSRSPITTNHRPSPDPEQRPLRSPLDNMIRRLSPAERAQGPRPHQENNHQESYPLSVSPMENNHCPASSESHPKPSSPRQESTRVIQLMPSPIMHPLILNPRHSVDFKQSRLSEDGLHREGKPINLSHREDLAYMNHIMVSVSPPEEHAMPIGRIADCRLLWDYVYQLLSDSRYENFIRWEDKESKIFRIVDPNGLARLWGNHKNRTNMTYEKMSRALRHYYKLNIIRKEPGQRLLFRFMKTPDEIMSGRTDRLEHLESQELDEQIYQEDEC
Sequence of ELF4 (Q99607 whole entry): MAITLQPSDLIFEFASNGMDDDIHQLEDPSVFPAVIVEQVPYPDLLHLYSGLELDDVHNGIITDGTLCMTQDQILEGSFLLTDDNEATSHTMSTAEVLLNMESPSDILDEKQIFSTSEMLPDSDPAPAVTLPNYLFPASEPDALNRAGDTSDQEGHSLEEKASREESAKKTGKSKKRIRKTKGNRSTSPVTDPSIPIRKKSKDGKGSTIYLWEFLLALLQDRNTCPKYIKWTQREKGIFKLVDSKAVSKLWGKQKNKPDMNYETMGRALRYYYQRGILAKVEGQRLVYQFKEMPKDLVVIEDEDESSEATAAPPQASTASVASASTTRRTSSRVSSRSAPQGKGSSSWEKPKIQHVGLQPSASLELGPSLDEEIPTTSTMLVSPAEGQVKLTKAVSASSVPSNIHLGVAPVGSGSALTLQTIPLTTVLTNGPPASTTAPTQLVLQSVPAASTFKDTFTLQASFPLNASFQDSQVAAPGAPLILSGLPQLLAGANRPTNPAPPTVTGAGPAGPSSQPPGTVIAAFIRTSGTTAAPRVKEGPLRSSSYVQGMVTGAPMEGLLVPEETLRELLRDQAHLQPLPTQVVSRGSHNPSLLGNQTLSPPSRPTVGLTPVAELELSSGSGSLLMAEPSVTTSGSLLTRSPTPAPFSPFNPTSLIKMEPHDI
Sequence of HSF1 (Q00613 whole entry): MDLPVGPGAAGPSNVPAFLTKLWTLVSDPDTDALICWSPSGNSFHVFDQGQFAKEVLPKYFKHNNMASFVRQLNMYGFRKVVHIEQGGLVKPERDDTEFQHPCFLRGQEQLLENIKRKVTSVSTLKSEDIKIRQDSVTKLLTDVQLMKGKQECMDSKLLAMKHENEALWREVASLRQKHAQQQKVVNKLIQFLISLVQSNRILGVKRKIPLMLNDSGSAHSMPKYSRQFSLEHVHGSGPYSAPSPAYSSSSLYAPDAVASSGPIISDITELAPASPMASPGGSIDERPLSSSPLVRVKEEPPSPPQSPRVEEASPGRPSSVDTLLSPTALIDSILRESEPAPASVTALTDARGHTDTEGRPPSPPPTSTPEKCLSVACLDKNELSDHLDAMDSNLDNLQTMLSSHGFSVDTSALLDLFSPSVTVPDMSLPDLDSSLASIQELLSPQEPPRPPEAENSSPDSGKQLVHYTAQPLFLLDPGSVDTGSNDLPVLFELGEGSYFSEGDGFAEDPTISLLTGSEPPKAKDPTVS
Sequence of ETV1 (P50549 whole entry): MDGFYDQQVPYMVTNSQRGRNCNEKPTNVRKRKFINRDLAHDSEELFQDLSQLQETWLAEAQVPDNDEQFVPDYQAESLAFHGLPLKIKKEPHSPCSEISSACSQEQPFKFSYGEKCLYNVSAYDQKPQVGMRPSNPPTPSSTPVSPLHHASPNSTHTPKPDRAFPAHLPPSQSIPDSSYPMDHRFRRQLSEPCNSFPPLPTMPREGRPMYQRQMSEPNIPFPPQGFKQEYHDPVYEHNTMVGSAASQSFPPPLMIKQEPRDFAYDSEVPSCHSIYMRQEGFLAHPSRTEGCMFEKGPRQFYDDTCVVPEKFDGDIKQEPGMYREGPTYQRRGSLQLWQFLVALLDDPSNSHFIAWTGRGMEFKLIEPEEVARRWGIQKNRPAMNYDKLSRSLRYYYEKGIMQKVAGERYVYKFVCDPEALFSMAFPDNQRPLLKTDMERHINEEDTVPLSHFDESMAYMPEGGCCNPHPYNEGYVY
Sequence of ETV5 (P41161 whole entry): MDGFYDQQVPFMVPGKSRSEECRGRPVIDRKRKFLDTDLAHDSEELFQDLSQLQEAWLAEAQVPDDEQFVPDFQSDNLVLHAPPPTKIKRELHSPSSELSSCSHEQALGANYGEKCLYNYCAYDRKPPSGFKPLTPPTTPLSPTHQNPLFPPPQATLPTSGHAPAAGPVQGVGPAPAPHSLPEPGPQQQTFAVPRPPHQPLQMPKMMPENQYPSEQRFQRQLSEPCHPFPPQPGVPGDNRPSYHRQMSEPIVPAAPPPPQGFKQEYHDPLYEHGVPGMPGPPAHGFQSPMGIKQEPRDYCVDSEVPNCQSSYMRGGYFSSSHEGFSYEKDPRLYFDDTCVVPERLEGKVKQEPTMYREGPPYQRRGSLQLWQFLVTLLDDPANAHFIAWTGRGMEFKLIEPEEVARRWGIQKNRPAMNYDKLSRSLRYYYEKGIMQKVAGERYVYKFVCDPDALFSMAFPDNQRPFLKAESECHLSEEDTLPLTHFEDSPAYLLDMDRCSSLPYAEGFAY

Q: What does the source list for TATGTA?
A: binding signal (FEV): 1.28 fold enrichment (6-mer frequency, TF over GST control); binding signal (ETV5): 1.25 fold enrichment (6-mer frequency, TF over GST control); binding signal (HSF1): 1.28 fold enrichment (6-mer frequency, TF over GST control); binding signal (SPIC): 1.26 fold enrichment (6-mer frequency, TF over GST control); binding signal (ELF4): 1.38 fold enrichment (6-mer frequency, TF over GST control); binding signal (ELK4): 1.39 fold enrichment (6-mer frequency, TF over GST control); binding signal (ETV2): 1.23 fold enrichment (6-mer frequency, TF over GST control); binding signal (ELF3): 1.52 fold enrichment (6-mer frequency, TF over GST control); binding signal (CRX): 1.51 fold enrichment (6-mer frequency, TF over GST control); binding signal (ETV1): 1.3 fold enrichment (6-mer frequency, TF over GST control); binding signal (ERF): 1.36 fold enrichment (6-mer frequency, TF over GST control); binding signal (ETV3L): 1.29 fold enrichment (6-mer frequency, TF over GST control); binding signal (ETS2): 1.38 fold enrichment (6-mer frequency, TF over GST control); binding signal (SPDEF): 1.35 fold enrichment (6-mer frequency, TF over GST control); binding signal (ETV7): 1.35 fold enrichment (6-mer frequency, TF over GST control); binding signal (ELF5): 1.26 fold enrichment (6-mer frequency, TF over GST control); binding signal (ETV3): 1.25 fold enrichment (6-mer frequency, TF over GST control); binding signal (ETV6): 1.28 fold enrichment (6-mer frequency, TF over GST control)
